Bioassay records from PubChem BioAssay.
sEH activator: soluble epoxide hydrolase (human) activation; activation, % at 2 µM; hit rate 0.04% among 91,000; P34913; purified human sEH enzymatic activity, activator screen; AID 717; in the data active means activation above about 37%
CYP2C19 inhib: blocks human cytochrome P450 2C19 | P33261 | hit rate 21% among 96,000 | AID 778 | inhibition, % at 5 µM | CYP2C19 Supersomes, luciferin-H EGE luminescence, 30 min;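 active means CYP2C19 inhibition above a set limit at 5 µM in the primary screen, cut at about 50% in these data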;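 further: plate controls were negative control wells for no effect and 2.5 mM tranylcypromine positive control for full effect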
CYP2C9 inhib: human CYP2C9 inhibition. CYP2C9 Supersomes, luciferin-H conversion, luminescence. inhibition, % at 5 µM. hit rate 20% among 96,000;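 active means blocking of liver enzyme CYP2C9 beyond about 50% at 5 µM, limit read from the data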
Target sequence (P11712 whole entry, looked up): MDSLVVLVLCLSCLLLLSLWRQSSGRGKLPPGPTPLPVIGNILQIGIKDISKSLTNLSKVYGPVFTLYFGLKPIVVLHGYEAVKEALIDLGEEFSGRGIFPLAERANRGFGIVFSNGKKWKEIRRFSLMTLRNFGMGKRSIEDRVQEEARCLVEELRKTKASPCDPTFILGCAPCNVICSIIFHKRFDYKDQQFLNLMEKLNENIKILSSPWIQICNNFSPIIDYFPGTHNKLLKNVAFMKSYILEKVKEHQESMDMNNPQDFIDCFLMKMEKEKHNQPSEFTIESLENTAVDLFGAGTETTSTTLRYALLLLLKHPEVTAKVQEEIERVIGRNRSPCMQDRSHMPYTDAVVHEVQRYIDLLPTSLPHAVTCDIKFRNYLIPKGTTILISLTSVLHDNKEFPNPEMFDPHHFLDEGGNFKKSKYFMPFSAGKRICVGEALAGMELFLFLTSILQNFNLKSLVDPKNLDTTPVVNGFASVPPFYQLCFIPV
CYP2C9 act: increases human cytochrome P450 2C9 activity; P11712; recombinant CYP2C9, luciferin-H conversion, luminescence; active compounds read high; factor 1 = untreated enzyme, 0 = blocked; activation factor at 5 µM; hit rate 1.4% among 96,000;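 active means activation factor of 2 or more for CYP2C9 at a 5 µM dose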;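 further: 0 = sulfaphenazole-blocked wells and 1 = vehicle-only wells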
sEH inhibitor: soluble epoxide hydrolase (human) inhibition | P34913 | recombinant human sEH enzymatic activity assay | inhibition, % at 2 µM | hit rate 0.34% among 91,000 | AID 707; in the data active means inhibition above about 80%
CYP2C19 activ: increases human CYP2C19 enzyme activity; P33261; recombinant CYP2C19, luciferin-H EGE luminescence; active compounds read high; 0 = fully inhibited enzyme, 1 = untreated enzyme; activation factor at 5 µM; 96,000 tested, under 10 active; AID 1025;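 active means activation factor of at least 2 at 5 µM in the primary screen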;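 further: 0 = wells with 2.5 mM tranylcypromine and 1 = vehicle-only wells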
* hit, by the source's call; / = no result given. The list is not random: actives were taken first. Their share in the collection is about 27%.

SMILES	sEH activator	CYP2C19 inhib	CYP2C9 inhib	CYP2C9 act	sEH inhibitor	CYP2C19 activ
CSc1ccccc1NC(=O)c1cc(C(C)C)on1	21	-2	-44	1.4	-21	1
COc1ccc(-c2csc(N(CCc3ccccc3)C(=O)COc3ccccc3)n2)cc1	5	20	92*	0.1	-4	0.8
CCn1c(SCC(=O)Nc2ccc3c(c2)OCO3)nnc1-c1ccccc1O	-10	76*	79*	0.2	14	0.2
CCN1CCN(C(=O)c2ccc(COc3ccc(Cl)cc3)o2)CC1	8	-3	1	1	-4	1
Cc1cc(C(=O)CSc2nc3ccccc3n2C)c(C)n1C	0	33	-239	3.4*	2	0.7
O=C(c1ccccc1)c1ccc(C(=O)N2CCN(c3ccc(F)cc3)CC2)o1	-2	89*	81*	0.2	2	0.1
CCC(Oc1ccccc1)C(=O)Nc1ccccc1OC (stereo not drawn)	3	38	4	1	-4	0.6
Cc1[nH]c2ccc(OCc3ccccc3)cc2c1CCN1C(=O)OC(C)(C)C1(C)O (stereo not drawn)	/	51*	40	0.6	/	0.5
Cc1ccc(-c2csc(NC(=O)CSc3nc(C)cc(=O)[nH]3)n2)cc1	13	27	82*	0.2	-17	0.7
COc1c(C)cccc1C(=O)Nc1ccc(N2CCOCC2)c(Cl)c1	-2	11	-71	1.7	4	0.9
O=C(c1cc2ccccc2o1)c1nc2c(n1O)CCCCC2	7	-10	21	0.8	-4	1.1
CC(C)c1nc(SCC(=O)N2c3ccccc3CC2C)c2ccccc2n1 (stereo not drawn)	/	59*	99*	0	/	0.4
COc1ccc2c(c1OC)C(=O)OC2Nc1ncc(Br)cc1Br (stereo not drawn)	-6	0	1	1	8	1
CSC(=NC#N)N1CCN(c2cccc(Cl)c2)CC1	-2	95*	33	0.7	0	0
COC(=O)c1ccc(CN(C(C)=O)c2ccccc2)o1	/	69*	2	1	/	0.3
Cc1cc(=O)[nH]c(SC/C=C/c2ccccc2)n1	-6	47	32	0.7	6	0.5
CC(C)(Cl)C1Cc2cc3ccc(=O)oc3cc2O1 (stereo not drawn)	-5	-2	-1	1	7	1
COc1ccc(S(=O)(=O)N2C3CCC2CC(NC(=O)NC2CCCCC2)C3)cc1 (stereo not drawn)	-98	38	-46	1.5	98*	0.6
Cc1cc2c(=O)n(NC(N)=O)c(C)nc2s1	-3	2	9	0.9	2	1
COc1cc(C2SCC(=O)N2CCCN(C)C)cc(OC)c1OC (stereo not drawn)	-12	-17	5	0.9	8	1.2
CCCOc1ccc(C(=O)C(CN2CCOCC2)c2ccccc2)cc1 (stereo not drawn)	5	/	/	/	-5	/
OC(COc1ccc2c(c1)CCC2)Cn1cnc2ccccc21 (stereo not drawn)	0	10	9	0.9	5	0.9
CN(C)Cc1c(O)ccc2occ(C(=O)c3ccccc3)c12	-4	-9	2	1	10	1.1
O=C(O)CC1(Cc2nc(-c3cccs3)no2)CCCC1	-6	-5	4	1	8	1.1
COc1ccc(OC)c(C(c2nnnn2C2CCCC2)N2CCN(c3ccc(F)cc3)CC2)c1 (stereo not drawn)	8	81*	63*	0.4	-11	0.2
SMILES	sEH activator	CYP2C19 inhib	CYP2C9 inhib	CYP2C9 act	sEH inhibitor	CYP2C19 activ
Cc1ccc(Oc2ccc(/C=N/O)cn2)cc1	2	8	13	0.9	-2	0.9
COc1ccc(CCNc2cc(=O)[nH]c(N)n2)cc1	-20	3	-14	1.1	23	1
Cc1ccccc1/C(N)=N/OC(=O)/C=C/c1ccccc1	11	4	-21	1.2	-15	1
CCC(Sc1nc2sc(C(=O)OC)c(C)c2c(=O)n1N)C(=O)NCC1CCCO1 (stereo not drawn)	6	94*	93*	0.1	-6	0.1
CCC(C)(C)NC(=O)Cc1ccccc1OC	15	22	-62	1.6	-16	0.8
Cc1onc(-c2ccccc2)c1C(=O)NCC1COc2ccccc2O1 (stereo not drawn)	19	79*	43	0.6	-21	0.2
